Structures can show the parent of a compound that is named as a salt. ± gives the standard deviation of the averaged measurements. Whole data set: some 1,300 compounds, median “normalised cell viability” near 1, cut for the lowest 2% near 0.15. This is one part of a sample in which the lowest values are shown more often than they occur.
Tested on: V-C8 + BRCA2 (BRCA2-proficient hamster cells)
Assay: normalised cell viability (fraction of plate median); higher = more viable cells (less toxic)
Conditions: 5 µM
In short: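 Hamster V-C8 cells lacking BRCA2 and V-C8 cells with BRCA2 restored were seeded in 96-well plates. Library drugs (10 mM DMSO stocks) were added 24 h later at 5 μM in 100 μl medium, next to DMSO control wells, for 3 days (screen 1) or 6 days (screen 2). Cell viability was read by resazurin assay, median-plate normalised (modified robust per cent of sample), and triplicate wells were averaged.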

SMILES | normalised cell viability (treatment time: 3 days) | normalised cell viability (treatment time: 6 days)
CCC(=O)OCC(=O)[C@@]1(OC(=O)CC)[C@@H](C)C[C@H]2[C@@H]3CCC4=CC(=O)C=C[C@]4(C)[C@@]3(Cl)[C@@H](O)C[C@@]21C [Beclomethasone dipropionate] | 1 ± 0.081 | 0.987 ± 0.048
CCN(CC)CCCC(C)Nc1c2ccc(Cl)cc2nc2ccc(OC)cc12 (stereo not given) [Quinacrine dihydrochloride dihydrate] | 0.133 ± 0.0038 | 0.107 ± 0.0083
COCCCC/C(=N\OCCN)c1ccc(C(F)(F)F)cc1 [Fluvoxamine maleate] | 0.97 ± 0.029 | 1.17 ± 0.13
CC/C(=C(\c1ccccc1)c1ccc(OCCN(C)C)cc1)c1ccccc1 [Tamoxifen citrate] | 0.878 ± 0.054 | 0.88 ± 0.021
CN(C)CCOc1ccc(/C(=C(/CCCl)c2ccccc2)c2ccccc2)cc1 [Toremifene] | 0.822 ± 0.058 | 0.891 ± 0.027
Cc1ccc(O)c([C@H](CCN(C(C)C)C(C)C)c2ccccc2)c1 [Tolterodine tartrate] | 1.05 ± 0.062 | 0.965 ± 0.053
NS(=O)(=O)c1cc(Cl)c(Cl)c(S(N)(=O)=O)c1 [Dichlorphenamide] | 1.09 ± 0.05 | 0.961 ± 0.035
CC(=O)Nc1c(I)c(NC(C)=O)c(I)c(C(=O)O)c1I [Diatrizoic acid dihydrate] | 0.996 ± 0.035 | 1.05 ± 0.077
Cc1c(Cl)cccc1Nc1ncccc1C(=O)O [Clonixin Lysinate] | 0.938 ± 0.067 | 0.983 ± 0.046
N=C(N)NCC1COC2(CCCCC2)O1 (stereo not drawn) [Guanadrel sulfate] | 1.06 ± 0.038 | 1.03 ± 0.041
CCOC(=O)[N-]c1c[n+](N2CCOCC2)no1 [Molsidomine] | 1.04 ± 0.05 | 1.1 ± 0.028
COC(=O)Nc1nc2cc(C(=O)c3cccs3)ccc2[nH]1 [Nocodazole] | 0.143 ± 0.0097 | 0.132 ± 0.01
CC(C)C(=O)c1c(C(C)C)nn2ccccc12 [Ibudilast] | 0.987 ± 0.062 | 0.981 ± 0.061
CC(C)(O/N=C(\C(=O)N[C@@H]1C(=O)N2C(C(=O)[O-])=C(C[n+]3ccccc3)CS[C@H]12)c1csc(N)n1)C(=O)O [Ceftazidime pentahydrate] | 1.03 ± 0.011 | 1 ± 0.039
O=C(O)CCc1nc(-c2ccccc2)c(-c2ccccc2)o1 [Oxaprozin] | 1.06 ± 0.11 | 1.12 ± 0.078
